Measurements from PubChem BioAssay.

Target: Tumor necrosis factor receptor superfamily member 10B (Homo sapiens) (UniProt O14763)
Experiment: caspase-8 TRAIL sensitization, hit retest, confirmation, cell-based, NB7+caspase-8, with/without TRAIL, luminescence panel (AID 651596)
Conditions: NB7 neuroblastoma + caspase-8, TRAIL sensitization, luminescence viability, with TRAIL, mean of runs, at 10 µM, stronger effect = higher value; in the data active = activity above about 50%; inactive = the rest

Chain of Tumor necrosis factor receptor superfamily member 10B (Homo sapiens) (O14763 whole entry, looked up): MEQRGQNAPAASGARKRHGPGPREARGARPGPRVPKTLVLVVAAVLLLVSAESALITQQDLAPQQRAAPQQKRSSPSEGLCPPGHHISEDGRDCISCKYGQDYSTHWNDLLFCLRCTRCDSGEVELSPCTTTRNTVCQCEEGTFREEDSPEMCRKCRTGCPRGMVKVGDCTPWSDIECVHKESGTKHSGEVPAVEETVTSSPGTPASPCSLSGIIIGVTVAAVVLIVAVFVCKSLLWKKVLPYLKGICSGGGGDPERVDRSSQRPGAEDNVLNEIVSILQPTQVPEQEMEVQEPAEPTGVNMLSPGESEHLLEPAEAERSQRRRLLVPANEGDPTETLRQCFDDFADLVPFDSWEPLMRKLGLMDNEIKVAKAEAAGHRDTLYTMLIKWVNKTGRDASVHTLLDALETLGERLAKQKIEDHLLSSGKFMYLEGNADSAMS

| Compound | activity |
| --- | --- |
| CC(=C/c1ccccc1)/C=N/NC(=O)c1cc(C)oc1C | 58.5% |
| COc1cccc(C(=O)Nc2ccc(N3CCCC3)cc2)c1 | 46.8% |
| CC(=O)Nc1cccc(C(=O)OCC(=O)c2ccc3c(c2)OCO3)c1 | 70.3% |
| C(=N\Nc1ccc2ccccc2n1)/c1ccc2c(c1)OCO2 | 51.5% |
| Cc1cccc(NC(=O)/C=C/c2ccc3c(c2)OCO3)n1 | 80.4% |
| CCOc1ccc(-c2nnc(-c3ccco3)o2)cc1 | 52.5% |
| O=C(CSC(=S)N1CCOCC1)c1ccccc1 | 46.8% |
| Cc1cnc(NC(=O)c2ccccn2)s1 | 63.5% |
| COc1ccc(-c2cc3ccc(OCc4nn[nH]n4)cc3oc2=O)cc1 | 58.8% |
| O=C(Nc1ccc(Cl)cn1)c1ccc2c(c1)OCCO2 | 67.6% |
| O=C(Nc1ccn(Cc2ccccc2)n1)c1n[nH]c([N+](=O)[O-])c1Cl | 64.8% |
| Cc1ccsc1C(=O)OCC(=O)c1cc(C)n(CC2CCCO2)c1C (centres undefined) | 74.5% |
| Cn1c(NC(=O)c2ccccc2)nc2ccccc21 | 50.4% |
| COc1ccc(-c2cn3ccsc3n2)cc1 | 64.2% |
| O=c1c2cc(-c3ccccc3)sc2nc2n1N=C(c1cccs1)CS2 | 63.5% |
| O=C(/C=C/c1ccc2c(c1)OCCO2)c1ccc(O)cc1 | 41% |
| O=C(Nc1ccccc1)c1ccc2c(c1)OCCCO2 | 79.9% |

Tested on: not listed separately
Experiment: as above
Conditions: NB7 neuroblastoma + caspase-8, without TRAIL, luminescence viability, without TRAIL, mean of runs, at 10 µM

| Compound | activity |
| --- | --- |
| CC(=C/c1ccccc1)/C=N/NC(=O)c1cc(C)oc1C | 63.6% |
| COc1cccc(C(=O)Nc2ccc(N3CCCC3)cc2)c1 | 54% |
| CC(=O)Nc1cccc(C(=O)OCC(=O)c2ccc3c(c2)OCO3)c1 | 60.6% |
| C(=N\Nc1ccc2ccccc2n1)/c1ccc2c(c1)OCO2 | 31.6% |
| Cc1cccc(NC(=O)/C=C/c2ccc3c(c2)OCO3)n1 | 75.4% |
| CCOc1ccc(-c2nnc(-c3ccco3)o2)cc1 | 56.5% |
| O=C(CSC(=S)N1CCOCC1)c1ccccc1 | 55.2% |
| Cc1cnc(NC(=O)c2ccccn2)s1 | 64.5% |
| COc1ccc(-c2cc3ccc(OCc4nn[nH]n4)cc3oc2=O)cc1 | 56.2% |
| O=C(Nc1ccc(Cl)cn1)c1ccc2c(c1)OCCO2 | 71.8% |
| O=C(Nc1ccn(Cc2ccccc2)n1)c1n[nH]c([N+](=O)[O-])c1Cl | 63% |
| Cc1ccsc1C(=O)OCC(=O)c1cc(C)n(CC2CCCO2)c1C (centres undefined) | 68.1% |
| Cn1c(NC(=O)c2ccccc2)nc2ccccc21 | 61.1% |
| COc1ccc(-c2cn3ccsc3n2)cc1 | 54.6% |
| O=c1c2cc(-c3ccccc3)sc2nc2n1N=C(c1cccs1)CS2 | 57.9% |
| O=C(/C=C/c1ccc2c(c1)OCCO2)c1ccc(O)cc1 | 45.6% |
| O=C(Nc1ccccc1)c1ccc2c(c1)OCCCO2 | 79.9% |
